Experimental data as given in PubChem BioAssay (EPA / NIEHS).
The source made the active and inactive calls. Rule for the calls: active = hit-call score of the fitted dose curve at least 0.9, where 1 is the maximum; inactive = score below 0.9.

What was measured:
[1] = ATG_CRE_CIS: Attagene CIS-FACTORIAL HepG2 Assay for human cAMP Responsive Element (CRE) binding protein 3 (AID 2282926); details: HepG2 CRE cis-reporter, Attagene multiplexed mRNA; actives raise or lower the signal
In short: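 Endogenous transcription factor activity read via CRE-regulated reporter transcripts in transfected HepG2 cells. After 24 h exposure, RNA was reverse-transcribed, amplified, fluorescently labelled and sized by capillary electrophoresis; gain or loss fitted against DMSO.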

[2] = molecular target: CCAAT/enhancer-binding protein beta (Homo sapiens) (UniProt P17676); test: ATG_C_EBP_CIS: Attagene CIS-FACTORIAL HepG2 Assay for human CCAAT/Enhancer Binding Protein (C/EBP) beta (AID 2282927); details: HepG2 Attagene cis-factorial transcription factor reporter; actives raise or lower the signal
In short: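 HepG2, transient MRTU transfection, 24 h treatment. RT-PCR plus CE fluorescence; DMSO negative control, bidirectional fit.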

[3] = ATG_CMV_CIS: Attagene CIS-FACTORIAL HepG2 Assay for human CMV (Internal Marker) (AID 2282928); details: HepG2 CMV promoter reporter, transcription factor profiling; actives raise or lower the signal;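 note: endpoint acts as a background internal control marker rather than a target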
In short: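 Readout: fluorescent reporter cDNA fragments separated by capillary electrophoresis after RT-PCR and HpaI cut. Cells: HepG2 carrying transfected cis-promoter reporter constructs, dosed 24 h. Endpoint serves as background internal-marker control, fit bidirectionally versus DMSO.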

[4] = ATG_DR4_LXR_CIS: Attagene CIS-FACTORIAL HepG2 Assay for human Liver X Receptor (LXR), DR4 submotif (AID 2282929); details: HepG2 Attagene DR4 cis-reporter, mRNA transcription; actives raise or lower the signal
In short: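 Endogenous factor activity at a DR4 cis-element is read as reporter mRNA in transiently transfected HepG2 cells. Exposure lasts 24 h; transcripts are amplified, fluorescently labelled and sized by capillary electrophoresis, with DMSO as baseline.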

[5] = ATG_AP_2_CIS: Attagene CIS-FACTORIAL HepG2 Assay for human Activator Protein 2 (AP-2) (AID 2282932); details: HepG2 AP-2 cis-reporter, Attagene transcription factor profiling; actives raise or lower the signal
In short: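 Liver-derived HepG2 line, cis-reporter system measuring endogenous factors; 24 h dosing; reporter mRNA detected by fluorescent RT-PCR and capillary electrophoresis.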

[6] = ATG_E_Box_CIS: Attagene CIS-FACTORIAL HepG2 Assay for human Enhancer Box (E-box) (AID 2282936); details: HepG2 E-box cis-reporter transcription, actives raise or lower the signal
In short: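 In this cell-based setup, HepG2 cells bearing transfected promoter-driven reporter units were exposed to chemicals for 24 h; reporter transcripts were amplified, 6-FAM-labelled, cut with HpaI and sized by capillary electrophoresis.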

[7] = ATG_EGR_CIS: Attagene CIS-FACTORIAL HepG2 Assay for human Early Growth Response 1 (EGR1) (AID 2282938); details: HepG2 Attagene CIS-FACTORIAL EGR reporter mRNA; actives raise or lower the signal
In short: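 HepG2, transient MRTU transfection (cis promoters), 24 h compound. RNA → RT (oligo-dT) → PCR → 6-FAM labelling → HpaI cut → CE fluorescence. Bidirectional fit, DMSO baseline.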

[8] = ATG_M_19_CIS: Attagene CIS-FACTORIAL HepG2 Assay for M19 Transcription Factor (Internal Marker) (AID 2282939); details: HepG2 Attagene CIS-FACTORIAL M19 internal marker reporter; actives raise or lower the signal
In short: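 Signals come from fluorescence of labelled reporter-specific PCR fragments resolved by capillary electrophoresis, following 24 h treatment of HepG2 cells transfected with cis-promoter reporter units; activity was fitted in both directions relative to DMSO.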

[9] = ATG_Ets_CIS: Attagene CIS-FACTORIAL HepG2 Assay for human Erythroblast Transformation Specific (ETS) (AID 2282941); details: HepG2 ETS cis-reporter transcription, actives raise or lower the signal
In short: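 RT-PCR/capillary electrophoresis fluorescence read-out of reporter mRNA; HepG2 transient multi-reporter transfection; 24 h compound exposure; gain or loss of signal fitted bidirectionally relative to DMSO.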

[10] = molecular target: Hepatocyte nuclear factor 3-beta (Homo sapiens) (UniProt Q9Y261); test: ATG_FoxA2_CIS: Attagene CIS-FACTORIAL HepG2 Assay for human Forkhead box A2 (FOXA2) (AID 2282942); details: HepG2 cis-reporter transcription factor activity, 24 h; actives raise or lower the signal
In short: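 Cells: HepG2, transient multiplex reporter transfection. Exposure 24 h. Detection: reporter-specific RT-PCR, fluorescent labelling, restriction digest, capillary electrophoresis. Analysis: bidirectional curve fit, DMSO as negative control.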

[11] = ATG_FoxO_CIS: Attagene CIS-FACTORIAL HepG2 Assay for human Forkhead box O (FoxO) (AID 2282943); details: HepG2 Attagene cis-reporter, FoxO element, mRNA; actives raise or lower the signal
In short: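 Transfected HepG2 reporter cells exposed to test chemical for 24 h; reporter RNA measured by reverse transcription, PCR and fluorescent capillary electrophoresis; curves fitted for increases and decreases against DMSO.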

[12] = ATG_GATA_CIS: Attagene CIS-FACTORIAL HepG2 Assay for human GATA Binding Protein (AID 2282944); details: HepG2 GATA cis-element reporter, Attagene multiplex mRNA; actives raise or lower the signal
In short: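 After transfecting HepG2 cells with multiple cis-regulated reporter units, chemicals are dosed for 24 h; isolated RNA undergoes RT-PCR and fluorescent labeling before capillary electrophoresis, with activity expressed against DMSO.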

[13] = ATG_M_32_CIS: Attagene CIS-FACTORIAL HepG2 Assay for M32 Transcription Factor (Internal Marker) (AID 2282949); details: HepG2 Attagene cis-factorial M32 reporter, mRNA; actives raise or lower the signal;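 note: background control marker of the multiplexed CIS panel rather than a real target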
In short: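 HepG2 transfectants (cis-regulated reporter transcription units) dosed 24 h. Reporter mRNA by RT-PCR plus CE, analysed as gain or loss relative to DMSO.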

[14] = ATG_M_06_CIS: Attagene CIS-FACTORIAL HepG2 Assay for M06 Transcription Factor (Internal Marker) (AID 2282950); details: HepG2 Attagene CIS-FACTORIAL M06 internal marker reporter; actives raise or lower the signal
In short: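 HepG2 liver cells, 24 h exposure. Reporter transcripts from transfected cis-element constructs quantified by RT-PCR/capillary electrophoresis fluorescence. Bidirectional curve fit against DMSO.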

[15] = ATG_PXRE_CIS: Attagene CIS-FACTORIAL HepG2 Assay for human Pregnane X Receptor Element (PXRE) (AID 2282957); details: HepG2 Attagene CIS-FACTORIAL PXRE reporter, mRNA; actives raise or lower the signal
In short: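 Reporter transcripts under endogenous PXR-responsive cis-regulation quantified from total RNA of transfected HepG2 cells 24 h post-dosing, via RT-PCR with fluorescent primer extension and capillary electrophoresis. Gain or loss of signal fitted against DMSO baseline.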

[16] = ATG_Sox_CIS: Attagene CIS-FACTORIAL HepG2 Assay for human SRY-box transcription factor (SOX) (AID 2282960); details: HepG2 Attagene cis-factorial SOX reporter, mRNA; actives raise or lower the signal
In short: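 Cells were transfected with reporter constructs under cis-regulatory promoters, then exposed to chemicals for 24 h. Reporter transcripts were quantified by fluorescence after RT-PCR and capillary electrophoresis; activity was fitted in both directions against DMSO.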

[17] = molecular target: Transcription factor Sp1 (Homo sapiens) (UniProt P08047); test: ATG_Sp1_CIS: Attagene CIS-FACTORIAL HepG2 Assay for human Specificity Protein 1 (Sp1) (AID 2282961); details: HepG2 Sp1 cis-reporter transcription, actives raise or lower the signal
In short: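 Measures mRNA induction of an Sp1-linked reporter in HepG2 cells 24 h post-dosing. Multiplexed reporters read by RT-PCR and capillary electrophoresis; DMSO serves as negative control and baseline.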

[18] = ATG_SREBP_CIS: Attagene CIS-FACTORIAL HepG2 Assay for human Sterol Regulatory Element Binding (SREBP) (AID 2282962); details: HepG2 Attagene cis-factorial SREBP reporter, mRNA; actives raise or lower the signal
In short: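 Readout: fluorescent reporter-transcript peaks resolved by capillary electrophoresis after RT-PCR. Cells were human HepG2 carrying transfected cis-promoter reporter constructs, dosed for 24 h. Gain or loss of signal was fitted against DMSO controls.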

[19] = molecular target: Signal transducer and activator of transcription 3 (Homo sapiens) (UniProt P40763); test: ATG_STAT3_CIS: Attagene CIS-FACTORIAL HepG2 Assay for human Signal Transducer and Activator of Transcription 3 (STAT3) (AID 2282963); details: HepG2, Attagene cis-factorial STAT3 reporter transcription; actives raise or lower the signal
In short: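 Fluorescence intensity of 6-FAM-labelled reporter fragments, separated by capillary electrophoresis after RT-PCR, gave the signal. Cells were HepG2 transfected with cis-element reporter units and treated 24 h; fitting was bidirectional relative to DMSO.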

[20] = ATG_TA_CIS: Attagene CIS-FACTORIAL HepG2 Assay for human TA Basal Promoter (AID 2282964); details: HepG2 Attagene CIS-factorial TA basal promoter reporter; actives raise or lower the signal
In short: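 Fluorescence from labelled RT-PCR reporter fragments, separated by capillary electrophoresis, gives the signal. Cells: HepG2 transiently carrying multiple reporter units, 24 h chemical dosing. Gain or loss relative to DMSO.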

Sequence of Transcription factor Sp1 (Homo sapiens) (P08047 whole entry, looked up): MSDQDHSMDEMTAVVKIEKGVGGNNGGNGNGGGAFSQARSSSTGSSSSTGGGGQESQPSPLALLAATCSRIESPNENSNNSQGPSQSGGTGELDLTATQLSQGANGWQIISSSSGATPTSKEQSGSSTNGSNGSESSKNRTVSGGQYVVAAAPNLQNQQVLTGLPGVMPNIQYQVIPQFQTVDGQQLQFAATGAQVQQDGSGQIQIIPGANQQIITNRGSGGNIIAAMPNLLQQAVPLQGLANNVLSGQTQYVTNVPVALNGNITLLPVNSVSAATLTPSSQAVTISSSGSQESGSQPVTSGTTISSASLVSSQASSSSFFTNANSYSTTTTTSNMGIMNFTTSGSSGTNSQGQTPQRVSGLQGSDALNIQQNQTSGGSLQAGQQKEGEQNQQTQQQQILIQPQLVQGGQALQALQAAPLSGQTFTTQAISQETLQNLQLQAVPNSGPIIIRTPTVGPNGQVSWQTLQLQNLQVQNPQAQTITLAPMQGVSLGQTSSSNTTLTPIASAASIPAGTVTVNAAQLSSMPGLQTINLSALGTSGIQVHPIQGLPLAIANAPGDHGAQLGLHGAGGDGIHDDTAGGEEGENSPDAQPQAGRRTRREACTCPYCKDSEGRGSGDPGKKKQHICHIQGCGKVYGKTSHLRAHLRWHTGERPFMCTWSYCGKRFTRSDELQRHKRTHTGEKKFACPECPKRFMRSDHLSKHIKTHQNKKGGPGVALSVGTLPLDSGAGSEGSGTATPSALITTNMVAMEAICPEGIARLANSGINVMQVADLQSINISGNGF
Sequence of Hepatocyte nuclear factor 3-beta (Homo sapiens) (Q9Y261 whole entry, looked up): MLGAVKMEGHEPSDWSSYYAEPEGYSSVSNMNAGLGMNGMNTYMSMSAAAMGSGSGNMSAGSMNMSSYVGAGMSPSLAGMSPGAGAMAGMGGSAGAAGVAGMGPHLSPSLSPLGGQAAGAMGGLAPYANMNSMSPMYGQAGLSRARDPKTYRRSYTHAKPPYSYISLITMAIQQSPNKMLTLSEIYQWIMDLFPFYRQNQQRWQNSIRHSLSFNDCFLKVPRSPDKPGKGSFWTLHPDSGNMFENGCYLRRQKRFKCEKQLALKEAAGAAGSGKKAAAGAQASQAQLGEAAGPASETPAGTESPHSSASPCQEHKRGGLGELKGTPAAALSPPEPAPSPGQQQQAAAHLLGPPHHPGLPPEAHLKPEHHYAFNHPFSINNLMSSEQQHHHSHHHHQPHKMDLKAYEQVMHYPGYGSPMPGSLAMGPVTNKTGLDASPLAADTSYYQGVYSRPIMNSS
Sequence of CCAAT/enhancer-binding protein beta (Homo sapiens) (P17676 whole entry, looked up): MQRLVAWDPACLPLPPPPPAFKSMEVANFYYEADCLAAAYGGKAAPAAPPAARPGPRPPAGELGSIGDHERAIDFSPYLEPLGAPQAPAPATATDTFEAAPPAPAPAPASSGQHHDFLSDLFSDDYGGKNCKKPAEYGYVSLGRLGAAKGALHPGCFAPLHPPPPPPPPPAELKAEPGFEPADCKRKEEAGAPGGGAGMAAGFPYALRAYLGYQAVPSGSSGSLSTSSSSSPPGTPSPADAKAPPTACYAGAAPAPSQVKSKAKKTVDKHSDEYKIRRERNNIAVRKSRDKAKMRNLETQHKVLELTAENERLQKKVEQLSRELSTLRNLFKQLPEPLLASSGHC
Sequence of Signal transducer and activator of transcription 3 (Homo sapiens) (P40763 whole entry, looked up, the tested form may be a part): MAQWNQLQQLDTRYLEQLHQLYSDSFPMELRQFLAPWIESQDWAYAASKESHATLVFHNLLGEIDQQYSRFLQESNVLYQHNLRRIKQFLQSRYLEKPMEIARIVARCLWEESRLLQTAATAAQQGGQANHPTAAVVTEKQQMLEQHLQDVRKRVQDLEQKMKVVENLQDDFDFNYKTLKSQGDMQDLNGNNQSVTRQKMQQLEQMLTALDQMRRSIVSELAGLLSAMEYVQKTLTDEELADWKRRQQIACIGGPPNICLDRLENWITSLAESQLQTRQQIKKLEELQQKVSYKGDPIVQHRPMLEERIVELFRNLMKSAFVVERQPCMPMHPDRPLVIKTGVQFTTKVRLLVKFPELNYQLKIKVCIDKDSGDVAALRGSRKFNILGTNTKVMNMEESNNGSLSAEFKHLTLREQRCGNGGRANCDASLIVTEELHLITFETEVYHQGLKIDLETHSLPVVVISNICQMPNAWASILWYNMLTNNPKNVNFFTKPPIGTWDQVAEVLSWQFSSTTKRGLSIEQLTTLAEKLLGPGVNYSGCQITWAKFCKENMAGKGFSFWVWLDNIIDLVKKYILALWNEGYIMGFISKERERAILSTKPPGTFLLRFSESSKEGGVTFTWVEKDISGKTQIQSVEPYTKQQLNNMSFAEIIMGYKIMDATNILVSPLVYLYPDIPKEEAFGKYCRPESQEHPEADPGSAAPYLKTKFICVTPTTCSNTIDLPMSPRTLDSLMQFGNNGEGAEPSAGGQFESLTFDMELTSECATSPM

## COc1cc(OC)nc(Oc2cccc(Oc3nc(OC)cc(OC)n3)c2C(=O)O)n1
[1]
  outcome: inactive
[2]
  outcome: inactive
[3]
  outcome: inactive
[4]
  outcome: inactive
[5]
  outcome: inactive
[6]
  outcome: inactive
[7]
  outcome: inactive
[8]
  outcome: inactive
[9]
  outcome: inactive
[10]
  outcome: inactive
[11]
  outcome: inactive
[12]
  outcome: inactive
[13]
  outcome: inactive
[14]
  outcome: inactive
[15]
  AC50: 56 µM (active)
[16]
  outcome: inactive
[17]
  outcome: inactive
[18]
  outcome: inactive
[19]
  outcome: inactive
[20]
  outcome: inactive

## Oc1ccc(C2(c3ccc(O)cc3)c3ccccc3-c3ccccc32)cc1
[1]
  AC50: 8.42 µM (active)
[2]
  AC50: 17.1 µM (active)
[3]
  AC50: 17.7 µM (active)
[4]
  AC50: 10.6 µM (active)
[5]
  outcome: inactive
[6]
  AC50: 17 µM (active)
[7]
  AC50: 14 µM (active)
[8]
  outcome: inactive
[9]
  outcome: inactive
[10]
  outcome: inactive
[11]
  AC50: 9.31 µM (active)
[12]
  AC50: 14.6 µM (active)
[13]
  outcome: inactive
[14]
  outcome: inactive
[15]
  AC50: 2.78 µM (active)
[16]
  outcome: inactive
[17]
  outcome: inactive
[18]
  AC50: 13.6 µM (active)
[19]
  outcome: inactive
[20]
  AC50: 17.2 µM (active)

## O=P(O)(Oc1ccccc1)Oc1ccccc1
[1]
  outcome: inactive
[2]
  outcome: inactive
[3]
  outcome: inactive
[4]
  outcome: inactive
[5]
  outcome: inactive
[6]
  outcome: inactive
[7]
  outcome: inactive
[8]
  outcome: inactive
[9]
  outcome: inactive
[10]
  outcome: inactive
[11]
  outcome: inactive
[12]
  outcome: inactive
[13]
  outcome: inactive
[14]
  outcome: inactive
[15]
  AC50: 74.2 µM (active)
[16]
  outcome: inactive
[17]
  outcome: inactive
[18]
  outcome: inactive
[19]
  outcome: inactive
[20]
  outcome: inactive

## CC1(C)CC(=O)CC(C)(C)N1[O]
[1]
  outcome: inactive
[2]
  outcome: inactive
[3]
  outcome: inactive
[4]
  outcome: inactive
[5]
  outcome: inactive
[6]
  outcome: inactive
[7]
  outcome: inactive
[8]
  outcome: inactive
[9]
  outcome: inactive
[10]
  outcome: inactive
[11]
  outcome: inactive
[12]
  outcome: inactive
[13]
  outcome: inactive
[14]
  outcome: inactive
[15]
  AC50: 33.2 µM (active)
[16]
  outcome: inactive
[17]
  outcome: inactive
[18]
  outcome: inactive
[19]
  outcome: inactive
[20]
  outcome: inactive

## O=CNC(N1CCN(C(NC=O)C(Cl)(Cl)Cl)CC1)C(Cl)(Cl)Cl (stereo not given)
[1]
  outcome: inactive
[2]
  outcome: inactive
[3]
  outcome: inactive
[4]
  outcome: inactive
[5]
  outcome: inactive
[6]
  outcome: inactive
[7]
  outcome: inactive
[8]
  outcome: inactive
[9]
  outcome: inactive
[10]
  outcome: inactive
[11]
  outcome: inactive
[12]
  outcome: inactive
[13]
  outcome: inactive
[14]
  outcome: inactive
[15]
  AC50: 7.22 µM (active)
[16]
  outcome: inactive
[17]
  outcome: inactive
[18]
  outcome: inactive
[19]
  outcome: inactive
[20]
  outcome: inactive

## CC(=O)/C=C/c1ccccc1
[1]
  outcome: inactive
[2]
  outcome: inactive
[3]
  outcome: inactive
[4]
  AC50: 78.1 µM (active)
[5]
  outcome: inactive
[6]
  outcome: inactive
[7]
  AC50: 69.4 µM (active)
[8]
  outcome: inactive
[9]
  outcome: inactive
[10]
  outcome: inactive
[11]
  outcome: inactive
[12]
  outcome: inactive
[13]
  outcome: inactive
[14]
  outcome: inactive
[15]
  AC50: 26.4 µM (active)
[16]
  AC50: 56.4 µM (active)
[17]
  outcome: inactive
[18]
  outcome: inactive
[19]
  outcome: inactive
[20]
  outcome: inactive

## CC(C)CCCCCCCOP(=O)(Oc1ccccc1)Oc1ccccc1
[1]
  outcome: inactive
[2]
  outcome: inactive
[3]
  AC50: 55.6 µM (active)
[4]
  AC50: 21.6 µM (active)
[5]
  outcome: inactive
[6]
  outcome: inactive
[7]
  outcome: inactive
[8]
  outcome: inactive
[9]
  outcome: inactive
[10]
  outcome: inactive
[11]
  outcome: inactive
[12]
  outcome: inactive
[13]
  outcome: inactive
[14]
  outcome: inactive
[15]
  AC50: 0.408 µM (active)
[16]
  outcome: inactive
[17]
  outcome: inactive
[18]
  AC50: 27.2 µM (active)
[19]
  outcome: inactive
[20]
  outcome: inactive
